DAX1 inh-1 – inhibitors of DAX1 repression of SF-1 activated StAR promoter | HEK293T StAR-luciferase reporter, SF-1/DAX-1 repression relief | inhibition, % at 6.8 µM | 370,000 compounds, 1.1% hits | AID 652010;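 active = inhibition above the mean over all tested compounds plus 3 SD, cut at about 3.6% in these data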;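 also: higher inhibition means more luminescence from relief of DAX-1 repression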
hcDAF12 agonist – H. contortus DAF-12 activation, primary screen; HEK293 hcDAF-12 lit1-tk-luc reporter, luminescence; 0% DMSO, 100% Δ7-dafachronic acid; activation, % at 6.8 µM; AID 652067; 370,000 compounds, 1.4% hits;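 active = activation above the mean of all tested compounds plus 3 SD, cut at about 5.5% in these data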
hgDAF-12 ag – hgDAF-12 agonism, primary luciferase screen | HEK293 GAL4-hgDAF12 UAS-luciferase reporter, agonist luminescence; normalized to butyrate control | activation, % at 6.8 µM | 370,000 compounds, 1.8% hits | AID 687014;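 active = activation above a cutoff set at the mean of all screened compounds plus 3 SD, cut at about 10% in these data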
ssDAF12 agonist – activators of S. stercoralis DAF-12 nuclear receptor. activation, % at 6.8 µM. HEK293 ssDAF-12/GRIP1 lit1-tk-luc reporter, luminescence; % of 3 µM dafachronic acid response. 370,000 compounds, 1% hits. AID 652126;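 active = activation above the mean over all tested compounds plus 3 SD, cut at about 0.9% in these data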
DAX1 inh-2 – NR0B1 (DAX1) inhibition. P51843. HEK293 Gal4-DAX1 luciferase reporter, luminescence. inhibition, % at 6.75 µM. 340,000 compounds, 0.99% hits. AID 504766;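 active = inhibition above the mean over all tested compounds plus 3 SD, cut at about 4.2% in these data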;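 also: inhibition shows as a rise in luminescence from relieved DAX1 repression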
Target sequence (P51843 207-470 limits assumed): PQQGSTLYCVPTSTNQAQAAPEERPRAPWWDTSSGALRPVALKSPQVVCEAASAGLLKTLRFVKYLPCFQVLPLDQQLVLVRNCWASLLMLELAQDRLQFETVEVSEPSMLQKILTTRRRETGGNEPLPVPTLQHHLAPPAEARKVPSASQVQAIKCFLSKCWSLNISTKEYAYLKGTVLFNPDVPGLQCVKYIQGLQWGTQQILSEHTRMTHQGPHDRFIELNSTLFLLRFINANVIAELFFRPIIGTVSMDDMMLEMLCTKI
SMARCA2 activ – activators of SMARCA2 function. AID 652017. activation, % at 9.1 µM. MG213 cells, MMTV-luciferase reporter, dexamethasone, overnight. 370,000 compounds, 1% hits; in the data active = activation above about 7.8%
hgDAF12 ag – hgDAF-12 agonism, confirmation assay. shares compounds with hgDAF-12 ag. HEK293 GAL4-hgDAF12 luciferase reporter, agonist mode; percent of butyrate response. activation, % at 6.8 µM. 3,300 compounds, 80% hits;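 active = mean activation over triplicate wells above the hit cutoff derived from the earlier primary screen, cut at about 11% in these data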
LXRb DAF12 ctr – counter-screen for DAF-12 agonists: agonists of human LXR-beta. shares compounds with hgDAF-12 ag. HEK293 Gal4-LXR luciferase reporter, 24 h. activation, % at 6.8 µM. 3,300 tested, under 10 active;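 active = mean activation of the triplicate above a set limit carried over from the primary screen, none filed active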
Target sequence (P55055 whole entry, looked up, the tested form may be a part): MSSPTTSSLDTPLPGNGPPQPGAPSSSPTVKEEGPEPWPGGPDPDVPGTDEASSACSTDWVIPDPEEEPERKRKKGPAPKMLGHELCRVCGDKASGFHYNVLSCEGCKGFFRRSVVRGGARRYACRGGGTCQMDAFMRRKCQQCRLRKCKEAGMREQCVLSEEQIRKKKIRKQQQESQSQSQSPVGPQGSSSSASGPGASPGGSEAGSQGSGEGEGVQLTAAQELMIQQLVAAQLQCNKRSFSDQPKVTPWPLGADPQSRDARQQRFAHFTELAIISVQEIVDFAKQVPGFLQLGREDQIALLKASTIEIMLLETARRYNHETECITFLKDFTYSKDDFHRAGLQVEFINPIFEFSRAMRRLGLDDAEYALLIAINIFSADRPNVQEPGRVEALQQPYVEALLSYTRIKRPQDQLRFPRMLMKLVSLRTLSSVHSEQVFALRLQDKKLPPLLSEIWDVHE
A number is an active result. Shown are actives, neighbours in structure and some others; about 4.8% of the full set was active somewhere.

Results for CC1=NN(c2ccccc2)C(=O)C1 ?
DAX1 inh-1: inactive; hcDAF12 agonist: inactive; hgDAF-12 ag: inactive; ssDAF12 agonist: inactive; DAX1 inh-2: inactive; SMARCA2 activ: inactive

How did CCc1ccc(-c2cc(C(=O)N/N=C/c3c[nH]c4ccccc34)[nH]n2)cc1 do in these assays?
DAX1 inh-1: inactive; hcDAF12 agonist: inactive; hgDAF-12 ag: 18; ssDAF12 agonist: inactive; DAX1 inh-2: inactive; SMARCA2 activ: inactive; hgDAF12 ag: inactive; LXRb DAF12 ctr: inactive

Results for COc1ccccc1N1CCN(C(=O)c2sc3nc(-c4ccccc4)cn3c2C)CC1 ?
DAX1 inh-1: inactive; hcDAF12 agonist: inactive; hgDAF-12 ag: inactive; ssDAF12 agonist: inactive; DAX1 inh-2: inactive; SMARCA2 activ: inactive

What do the screens show for `c1ccc2[nH]c(CCCc3nc4ccccc4[nH]3)nc2c1`?
DAX1 inh-1: inactive; hcDAF12 agonist: inactive; hgDAF-12 ag: inactive; ssDAF12 agonist: inactive; DAX1 inh-2: inactive; SMARCA2 activ: inactive

How did O=C(c1ccccc1)c1ccc(N2CCOCC2)c(F)c1 do in these assays?
DAX1 inh-1: inactive; hcDAF12 agonist: inactive; hgDAF-12 ag: 16; ssDAF12 agonist: inactive; DAX1 inh-2: inactive; SMARCA2 activ: inactive; hgDAF12 ag: 14; LXRb DAF12 ctr: inactive

Results for Cc1ccc(-c2nc3ccc(Br)cn3c2Cc2cccc(F)c2)cc1 ?
DAX1 inh-1: inactive; hcDAF12 agonist: inactive; hgDAF-12 ag: 21; ssDAF12 agonist: inactive; SMARCA2 activ: inactive; hgDAF12 ag: 10; LXRb DAF12 ctr: inactive

How did CCn1c(=O)cc(SCC(=O)N2CCCCC2)c2ccccc21 do in these assays?
DAX1 inh-1: inactive; hcDAF12 agonist: inactive; hgDAF-12 ag: inactive; ssDAF12 agonist: inactive; DAX1 inh-2: inactive; SMARCA2 activ: inactive

How did Nc1ccc(N=Nc2ccccc2)c(N)n1 do in these assays?
DAX1 inh-1: 4.1; hcDAF12 agonist: inactive; hgDAF-12 ag: 16; ssDAF12 agonist: inactive; DAX1 inh-2: inactive; SMARCA2 activ: inactive; hgDAF12 ag: 13; LXRb DAF12 ctr: inactive

Results for O=C(C=Cc1ccc2c(c1)OCO2)c1ccccc1 ?
DAX1 inh-1: inactive; hcDAF12 agonist: inactive; hgDAF-12 ag: 13; ssDAF12 agonist: inactive; DAX1 inh-2: inactive; SMARCA2 activ: inactive; hgDAF12 ag: 11; LXRb DAF12 ctr: inactive

Results for C=C(C)C1Cc2cc3ccc(=O)oc3cc2O1 (stereo not given) ?
DAX1 inh-1: inactive; hcDAF12 agonist: inactive; hgDAF-12 ag: inactive; ssDAF12 agonist: inactive; DAX1 inh-2: inactive; SMARCA2 activ: inactive

Results for COc1ccccc1N1CCN(C(=O)c2cccc(S(=O)(=O)N3CCCCCC3)c2)CC1 ?
DAX1 inh-1: inactive; hcDAF12 agonist: inactive; hgDAF-12 ag: inactive; ssDAF12 agonist: inactive; DAX1 inh-2: inactive; SMARCA2 activ: inactive

How did COc1ccccc1/C=N/NC(=O)c1cc2c(OC)c(OC)ccc2[nH]1 do in these assays?
DAX1 inh-1: inactive; hcDAF12 agonist: inactive; hgDAF-12 ag: inactive; ssDAF12 agonist: inactive; DAX1 inh-2: inactive; SMARCA2 activ: inactive

What do the screens show for `Cc1ccc(C(=O)NCCc2c[nH]c3ccccc23)c(C)c1`?
DAX1 inh-1: inactive; hcDAF12 agonist: inactive; hgDAF-12 ag: 15; ssDAF12 agonist: inactive; DAX1 inh-2: inactive; SMARCA2 activ: inactive; hgDAF12 ag: 12; LXRb DAF12 ctr: inactive

Results for CC(=O)O/C(=C\c1cn(C(C)=O)c2ccccc12)C(=O)O ?
DAX1 inh-1: inactive; hcDAF12 agonist: inactive; hgDAF-12 ag: inactive; ssDAF12 agonist: inactive; DAX1 inh-2: inactive; SMARCA2 activ: inactive

What do the screens show for `Cc1ccc(SCCN2CCC(C)CCC2=O)cc1` (stereo not given)?
DAX1 inh-1: inactive; hcDAF12 agonist: inactive; hgDAF-12 ag: 14; ssDAF12 agonist: inactive; DAX1 inh-2: inactive; SMARCA2 activ: inactive; hgDAF12 ag: 17; LXRb DAF12 ctr: inactive

How did c1cn2cc(-c3ccc4c(c3)OCO4)nc2s1 do in these assays?
DAX1 inh-1: 4.3; hcDAF12 agonist: 6.5; hgDAF-12 ag: 16; ssDAF12 agonist: 1.6; DAX1 inh-2: inactive; SMARCA2 activ: inactive; hgDAF12 ag: 16; LXRb DAF12 ctr: inactive

Results for O=C(c1ccc(Cl)cc1)c1coc2ccc(O)cc12 ?
DAX1 inh-1: inactive; hcDAF12 agonist: inactive; hgDAF-12 ag: 17; ssDAF12 agonist: inactive; DAX1 inh-2: inactive; SMARCA2 activ: inactive; hgDAF12 ag: 18; LXRb DAF12 ctr: inactive

Results for O=C(N/N=C/c1ccccn1)c1c[nH]c2ccccc12 ?
DAX1 inh-1: inactive; hcDAF12 agonist: inactive; hgDAF-12 ag: 15; ssDAF12 agonist: inactive; DAX1 inh-2: inactive; SMARCA2 activ: inactive; hgDAF12 ag: 13; LXRb DAF12 ctr: inactive

What do the screens show for `c1ccc(CCSc2nccn2-c2ccccc2)cc1`?
DAX1 inh-1: inactive; hcDAF12 agonist: 5.8; hgDAF-12 ag: 14; ssDAF12 agonist: inactive; DAX1 inh-2: inactive; SMARCA2 activ: inactive; hgDAF12 ag: 14; LXRb DAF12 ctr: inactive

Results for Cc1c(C(=O)Nc2cccnc2)oc2ccc(Br)cc12 ?
DAX1 inh-1: inactive; hcDAF12 agonist: inactive; hgDAF-12 ag: 14; ssDAF12 agonist: 1.7; DAX1 inh-2: inactive; SMARCA2 activ: inactive; hgDAF12 ag: 14; LXRb DAF12 ctr: inactive

Results for CN1CCN(C(=O)Nc2ccccc2)CC1 ?
DAX1 inh-1: inactive; hcDAF12 agonist: inactive; hgDAF-12 ag: inactive; ssDAF12 agonist: inactive; DAX1 inh-2: inactive; SMARCA2 activ: inactive

Results for NS(=O)(=O)c1c(Sc2ccccc2C(=O)O)ccc2ccccc12 ?
DAX1 inh-1: inactive; hcDAF12 agonist: inactive; hgDAF-12 ag: inactive; ssDAF12 agonist: inactive; DAX1 inh-2: inactive; SMARCA2 activ: inactive

Results for O=C(COc1ccc(F)cc1)c1ccc2c(c1)CCCC2 ?
DAX1 inh-1: inactive; hcDAF12 agonist: inactive; hgDAF-12 ag: 14; ssDAF12 agonist: inactive; DAX1 inh-2: inactive; SMARCA2 activ: inactive; hgDAF12 ag: 13; LXRb DAF12 ctr: inactive

How did Nc1nc(CSc2n[nH]c(-c3ccccc3)n2)nc(Nc2ccccc2)n1 do in these assays?
DAX1 inh-1: inactive; hcDAF12 agonist: inactive; hgDAF-12 ag: inactive; ssDAF12 agonist: inactive; DAX1 inh-2: inactive; SMARCA2 activ: inactive

How did CCCOc1ccc(C2C3=C(Nc4nc(N)[nH]c(=O)c42)c2ccccc2C3=O)cc1 (stereo not given) do in these assays?
DAX1 inh-1: inactive; hcDAF12 agonist: inactive; hgDAF-12 ag: inactive; ssDAF12 agonist: inactive; DAX1 inh-2: inactive; SMARCA2 activ: inactive

What do the screens show for `O=C(Nc1cccc(Cl)c1Cl)c1csc([C@H]2C[C@H](O)[C@@H](CO)O2)n1`?
DAX1 inh-1: inactive; hcDAF12 agonist: inactive; hgDAF-12 ag: 15; ssDAF12 agonist: inactive; SMARCA2 activ: inactive; hgDAF12 ag: 13; LXRb DAF12 ctr: inactive
